Experimental findings from PubChem BioAssay AID1509 (The Scripps Research Institute Molecular Screening Center, 2009) are described below.

About 770 (0.35%) of roughly 220,000 compounds were called active. This is one part of a sample in which actives are shown more often than they occur. No stated cut-off is given here; in the data, active means activation above about 11%; inactive means the rest.

In the assay the target is Sphingosine 1-phosphate receptor 4 (Homo sapiens) (UniProt O95977). Nature of the assay: S1P4 receptor agonists, primary screen, cell-based (AID 1509).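 Further: 0% = DMSO vehicle and 100% = reference agonist.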 The conditions noted are these: S1P4-expressing cell line, agonist reporter assay; at 4.98 µM; hits give high values.
Sequence of Sphingosine 1-phosphate receptor 4 (Homo sapiens) (O95977 whole entry, looked up): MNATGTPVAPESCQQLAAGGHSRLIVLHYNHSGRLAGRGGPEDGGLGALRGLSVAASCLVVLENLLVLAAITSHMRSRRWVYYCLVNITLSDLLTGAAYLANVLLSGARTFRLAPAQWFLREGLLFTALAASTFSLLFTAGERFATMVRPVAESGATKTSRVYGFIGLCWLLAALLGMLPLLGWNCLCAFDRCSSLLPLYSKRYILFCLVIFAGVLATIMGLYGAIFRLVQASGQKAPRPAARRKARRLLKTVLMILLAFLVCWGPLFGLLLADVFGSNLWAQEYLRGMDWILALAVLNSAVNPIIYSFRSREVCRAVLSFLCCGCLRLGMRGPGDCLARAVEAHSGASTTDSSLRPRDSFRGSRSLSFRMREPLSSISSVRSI
On to `COc1cccc(CN(C)CC(=O)Nc2ccccc2C(=O)Nc2ccccc2)c1`, for which the activation was 0.57% (inactive).
On to `O=C(CCCn1c(SCC(=O)c2ccccc2)nc2ccccc2c1=O)NCC1CCCO1` (stereo not drawn), for which the activation was 0.54% (inactive).
For `COc1ccc(-n2c(C)cc(C(=O)CN3C(=O)NC4(CCc5ccccc54)C3=O)c2C)cc1` (stereo not drawn) the value was 16.1% (active).
For `CCOc1cnc(-c2c(-c3ccccc3Cl)noc2C)o1` the value was 0.62% (inactive); for `Cc1cc(C)c(C#N)c(SCC(=O)Nc2ccccc2)n1`, 2.39% (inactive).
For `CCN(CC)C(=O)Cn1cc(S(=O)(=O)CC(=O)NCc2ccc3c(c2)OCO3)c2ccccc21` the value was -1.22% (inactive); for `O=C(CSc1nnc(C2CC2)n1Cc1ccccc1)Nc1cccnc1Cl`, 0.19% (inactive).
As for `CC(=O)N1CCC(N(C(=O)Nc2ccc(Cl)cc2)C(C)C)CC1`, the activation was -0.35% (inactive).
For `COc1ccc(NC(=O)CSc2ncnc3[nH]ncc23)cc1` the value was -1.23% (inactive); for `O=C(COC(=O)c1ccccc1SCC(=O)NC1CCCCC1)NC1CCCCC1`, 0.41% (inactive).
For the compound `CN(C)S(=O)(=O)c1ccc(Cl)c(NC(=O)COC(=O)CC(NC(N)=O)c2ccc(Cl)cc2)c1` (stereo not drawn), the activation was 1.79% (inactive).
In the case of `CC(=O)Nc1ccc(SCC(=O)Nc2ccccc2Oc2ccccc2)cc1` it was 13.2% (active); in that of `CCOC(=O)/C(C#N)=C/c1ccc(OCC(=O)Nc2ccccc2)c(OC)c1`, -0.12% (inactive); in that of `Nc1cccc(S(=O)(=O)Nc2ccc(SC(F)F)cc2)c1`, 1.21% (inactive).
Consider `CCCCc1ccc(S(N)(=O)=O)cc1`, for which the activation was -0.75% (inactive).
With `N/C(=N\OC(=O)c1ccc2c(c1)OCO2)c1ccc(Br)cc1`, the activation is -1.54% (inactive).
With `CCOC(=O)COc1nc(C)cc(C(F)(F)F)c1C#N`, the activation was -0.16% (inactive).
For the compound `CC(=O)c1ccc(S(=O)(=O)N2CCN(C(=O)/C=C/c3ccc4ccccc4n3)CC2)cc1`, the activation is -0.28% (inactive).
In the case of `CC1CCCC(NC(=O)COC(=O)[C@@H]2CC(O)CN2S(=O)(=O)c2ccc3c(c2)OCCO3)C1C` (stereo partly drawn) it was 194% (active).
For `CS(=O)(=O)c1sc(C(=O)NC(=S)Nc2ccc(OC(F)(F)F)cc2)c2c1C=CCC2` the value was -1.4% (inactive); for `CCOC(=O)CC(NC(=O)C1c2ccccc2Oc2ccccc21)c1ccc(C)cc1` (stereo not drawn), -0.87% (inactive); for `COc1cc(/C=C/C(=O)OCC(=O)Nc2cccc(Oc3ccccc3)c2)ccc1O`, 0.15% (inactive).
In the case of `CC(C)(C)C1CCC(C(=O)Nc2cccnc2)CC1` (stereo not drawn) it was -0.6% (inactive).
For the compound `CCOc1cc(N2CCOCC2)c(OCC)cc1NC(=O)C1=NN(c2cccc(C)c2)C(=O)CC1`, the activation was 0.94% (inactive).
On to `NC(=O)COC(=O)c1sc2cc(F)ccc2c1Cl`, for which the activation was 0.19% (inactive).
As to `CC(=O)Nc1ccc(S(=O)(=O)N2CCN(c3ccc([N+](=O)[O-])c(NCCN4CCOCC4)c3)CC2)cc1`, the activation is 0.49% (inactive).
In the case of `CC(=O)Nc1ccc(NC(=O)CSc2ncnc3c2cnn3Cc2ccccc2)cc1` it was -0.48% (inactive).
As for `CCC(=O)/C(=C(/O)c1ccccc1)c1nc2ccccc2[nH]1`, the activation was 12.3% (active).
On to `O=C(O)CCn1cc(/C=C/C(=O)c2ccc(Cl)cc2)c(-c2cccc(Br)c2)n1`, for which the activation is 0.7% (inactive).
Turning to `O=C(CCCn1c(SCC(=O)c2ccc(F)cc2)nc2ccccc2c1=O)NCc1ccco1`, the activation was 30.4% (active).
`COc1ccccc1C1CC(=O)n2c(nc(-c3ccccc3)c2-c2ccccc2)S1` (stereo not drawn): the activation was -1.26% (inactive).
As for `Cc1nc(-c2nnc(SCC(=O)Nc3cc(C(F)(F)F)cc(C(F)(F)F)c3)n2C)cs1`, the activation was -0.18% (inactive).
For the compound `COc1ccc(S(=O)(=O)N2CCN(C(=O)c3cc(C)oc3C)CC2)cc1`, the activation is 0.82% (inactive).
Regarding `COc1ccc(N(CC(=O)NC2CCCC2)C(=O)CS(=O)CC(=O)Nc2ccc3c(c2)OCO3)cc1` (stereo not drawn), the activation was 1.8% (inactive).
`Cc1ccc(N2C(=O)C(Cc3ccccc3)NC2=S)cc1` (stereo not drawn): the activation was -4.7% (inactive).
In the case of `O=C(COc1cccc2ccccc12)Nc1cc(S(=O)(=O)N2CCOCC2)ccc1N1CCOCC1` it was -0.32% (inactive); in that of `N/C(=N\OC(=O)Cc1ccc([N+](=O)[O-])cc1)c1ccccn1`, 15.5% (active); in that of `CCC1=NN2C(=N)/C(=C/c3cc(C)n(-c4ccccc4)c3C)C(=O)N=C2S1`, -0.01% (inactive).
In the case of `CC(Oc1ccc(-c2ccccc2)c(F)c1)c1ccn(S(=O)(=O)c2cccc3ccccc23)n1` (stereo not drawn) it was -2.56% (inactive); in that of `COc1ccc(-c2ccc(CCC(=O)O)n2NC(=O)c2ccc(C(C)(C)C)cc2)cc1`, -0.13% (inactive).
In the case of `Cn1nnnc1NCc1ccc(Cl)c(Cl)c1` it was 0.14% (inactive).
Turning to `Cc1ccc(CSc2nnc(-c3cnccn3)n2C)cc1`, the activation is -0.85% (inactive).
In the case of `Cc1noc(C)c1COC(=O)COc1ccc(-c2ccccc2)cc1` it was 36% (active); in that of `CCOc1ccc(/C(O)=C2\C(=O)C(=O)N(c3ccc(OC)cc3)C2c2ccccc2[N+](=O)[O-])cc1` (stereo not drawn), 0.81% (inactive); in that of `COC(=O)c1c(NC(=O)CN2C(=O)NC(CCc3ccccc3)C2=O)sc2c1CCCCC2` (stereo not drawn), 0.65% (inactive).
For the compound `CCc1ccc(Nc2nnc(SCC(=O)c3ccc4c(c3)NC(=O)CO4)s2)cc1`, the activation is 1.5% (inactive).
In the case of `CSc1nc2nc3c(c(=O)n2[nH]1)CCC3`, the activation was -0.27% (inactive).
`Cc1ccccc1N1CCN(Cc2nc(Cc3ccccc3F)no2)CC1`: the activation was 0.64% (inactive).
